High-throughput results: PubChem, University of Kansas High Throughput Screening Laboratory
Sampled rows, rich in hits. Any-hit rate of the full collection: about 3.5%.
mHTT CaM bind = disrupts binding of mutant huntingtin to calmodulin. P42858. AlphaScreen His-mHTT/GST-CaM binding, luminescence. inhibition, % at 15 µM. 190,000 compounds, 3.6% hits
Pf apPOL block = Pf-apPOL DNA polymerase inhibition | Recombinant Pf-apPOL, molecular beacon fluorescence, 1.5 h | inhibition, % at 10 µM | 210,000 compounds, 0.25% hits | AID 1794808
A number is an active result; 0 = inactive; - = not tested or not shown. Cut-off read from the data, not from the text of the source: active = inhibition above about 50%; inactive = the rest.

SMILES	mHTT CaM bind	Pf apPOL block
COc1ccc(CCNC(=O)c2cc(-c3ccc(OC)c(OC)c3)on2)cc1OC	0	0
CCn1cc(CN2CCC(C(=O)NCc3cccc(Cl)c3)CC2)c2cc(OC)ccc21	90.0	0
O=C(Sc1n[nH]c(=O)[nH]c1=O)c1cccc(Br)c1	0	0
Cc1cc(NC(=O)CN2CCc3ccccc3C2C(=O)N2CCCCC2)ccc1F (stereo not drawn)	0	0
COc1ccc(C2=N/C(=C\c3cccc(OC)c3OC)C(=O)O2)cc1OC	0	0
Cc1ccccc1C(=O)Oc1c([N+](=O)[O-])cc(C(F)(F)F)cc1[N+](=O)[O-]	-	0
COc1ccccc1C(=O)N/C(=C/c1ccc([N+](=O)[O-])cc1)C(=O)Nc1ccccc1Cl	0	0
C=CCn1c(-c2ccccc2)csc1=Nc1c(C)n(C)n(-c2ccccc2)c1=O	0	0
Cc1ccc(NC(=O)C(=O)NN=Cc2ccc3c(c2)OCO3)cc1C	-	0
O=C1OC(c2ccc(Cl)cc2Cl)=N/C1=C\c1ccccc1[N+](=O)[O-]	0	0
Cc1ccc(CNC(=O)c2cnc3c(c(C)nn3C)c2NCc2ccccc2)cc1	0	0
Cc1cccc(-c2noc(C3CCCN3C(=O)COc3ccccc3)n2)c1 (stereo not drawn)	0	0
CNc1ccc(OC)c2c1C(=O)c1ccccc1C2=O	82	0
Cc1nccn1CCNC(=O)C(=O)Nc1ccc(Cl)cn1	0	0
COc1cccc(C2=NOC(C(=O)Nc3cccc(O)c3)C2)c1 (stereo not drawn)	0	0
Cc1cccc(CNC(=O)c2ccc3c(c2)n(C)c(=O)c2ccnn23)c1	58	0
C=CCNC(=O)C1Cc2ccccc2N2CCN(c3cc(Cl)ccc3OC)CC12 (stereo not drawn)	54.9	0
NC(=NS(=O)(=O)c1ccc(F)cc1F)c1ccccc1	0	0
COc1ccc(-n2nc3c(c2NC(=O)/C=C/c2ccc(OC)c(OC)c2)CS(=O)(=O)C3)cc1	0	0
Cn1c(C2CCN(C(=O)Nc3ccccc3F)CC2)cc(=O)n2nccc12	0	0
O=c1[nH]c2ccc(Br)cc2c(-c2ccccc2)c1[N+](=O)[O-]	0	0
CC(C)Cn1c(CC2CCN(S(=O)(=O)c3ccc(C#N)cc3)C2)nc2cccnc21 (stereo not drawn)	0	0
Cc1oc2ccc(OCc3ccccc3)cc2c1C(=O)O	0	0
O=C(NCCn1nc(-c2cccs2)ccc1=O)c1cnn(-c2ccccc2)n1	0	0
COCCNC(=O)c1ccccc1N(Cc1ccccc1)S(=O)(=O)c1ccccc1	0	0
SMILES	mHTT CaM bind	Pf apPOL block
CNC(=O)CC1CCN(c2ccnc(NC)n2)CC1	0	93.1
O=c1cc(-c2ccc(O)cc2)oc2cc(O)cc(O)c12	-	0
COc1cccc(C2C=C(c3ccc(C)cc3)Nc3ncnn32)c1OC (stereo not drawn)	0	0
Cn1c(N2CCC(C(=O)NCc3ccccc3)CC2)cc(=O)n(C)c1=O	0	0
Cc1ccc(CN2CCc3nc(Nc4ccc5c(c4)OCO5)ncc3C2)cc1	0	0
COc1cc(OC)c(NC(=O)N2CCc3nc[nH]c3C2)cc1Cl	0	0
CCc1cccc(C)c1NC(=O)c1cc2ccccc2c(=O)o1	0	0
Cc1nc(C)c2c(n1)N(CC1CCCCC1)C(=O)CC2	0	50
Cc1cccn2cc(C(=O)NCc3ccc(N(C)C)cc3)nc12	0	0
COc1cccc(NC(=O)c2ccc(Br)o2)c1	0	0
COc1ccc(C(CC(=O)N2CCCC2)c2c(OC)cc(OC)c3ccc(=O)oc23)cc1 (stereo not drawn)	0	0
O=S(=O)(c1ccc2[nH]c3c(c2c1)CCCCC3)N1CCCCC1	75.7	0
COc1cc2c(cc1OC)C(COc1ccc(F)cc1)N(C(=O)c1ccccc1OC)CC2 (stereo not drawn)	81.0	0
O=C(CN1CCc2ccccc2C1C(=O)N1CCCCC1)Nc1ccc(Cl)cc1F (stereo not drawn)	0	0
COc1ncccc1CN(C)S(C)(=O)=O	0	0
Cc1cccc(N2CCN(Cc3nc4cc(C)c(C)cc4[nH]c3=O)CC2C)c1 (stereo not drawn)	0	0
COc1ccc(C(=O)NC(c2ccc(OC)c(OC)c2)c2cc(Cl)c3cccnc3c2O)cc1 (stereo not drawn)	72.0	0
O=C(Nc1ccc(Cl)c(Cl)c1)c1cnn2c1NC(c1ccccc1)CC2C(F)(F)F (stereo not drawn)	0	0
O=C(CCS(=O)(=O)Cc1ccccc1Cl)NCc1ccccc1	0	0
COc1cccc(-n2nc(C(=O)N3CCN(c4cccc(Cl)c4)CC3)c3ccccc3c2=O)c1	61	0
Cc1ccc(C(=O)N2CCC(c3nc(C(=O)N4CCOCC4)c(C)o3)CC2)s1	0	0
Cc1ccc(-c2ccc(N3CCN(S(C)(=O)=O)CC3)nn2)cc1C	0	0
O=C1c2ccccc2NC(c2cccs2)N1c1ccccc1 (stereo not drawn)	0	0
C[C@@H](c1ccccc1)N1C[C@H](COCc2ccccc2)Oc2cc(N3CC[C@@H](O)C3)ccc2S1(=O)=O	52.5	0
Cc1ccccc1NS(=O)(=O)c1cccc2cccnc12	0	0
SMILES	mHTT CaM bind	Pf apPOL block
O=C1CCCc2nn(-c3ccccc3)c(-c3ccc(F)cc3)c21	0	0
COc1ccc(NC(=O)N2CCN(C)c3ccccc32)cc1	0	0
NNc1nnc(-c2ccccc2)c(-c2ccccc2)n1	100	0
CNc1nccc(N2CCC(CC(=O)NCc3ccc(OC)c(OC)c3)CC2)n1	0	0
Cc1cccc(N2CCN(C(=O)c3ccc4c(c3)N(C)C(=O)C3CCCCN43)CC2)c1C (stereo not drawn)	55	0
Cc1cccc(NC(=O)Cc2nc(-c3ccccn3)n[nH]2)c1C	99	0
Cc1ccccc1-c1ccc2oc(C3CCCN3S(C)(=O)=O)nc2c1 (stereo not drawn)	89.6	0
O=C1c2ccccc2C(=O)c2c1oc1c3c(ccc21)OCN(Cc1ccco1)C3	93.0	0
CN1C(=O)C2(C(C#N)=C(N)Oc3[nH]c(=O)[nH]c(=O)c32)c2ccccc21 (stereo not drawn)	0	0
COc1ccc(NC(=O)C2CC2)cc1OC	0	0
CCCCC(=O)NC(c1ccccc1Cl)c1ccc2cccnc2c1O (stereo not drawn)	99	0
Cc1ccccc1Cc1c(C)nc2nc(SCC(=O)NC3CC3)nn2c1C	0	0
CCCOc1ccc(C2Nc3ccc4ncccc4c3C3=C2C(=O)CCC3)cc1 (stereo not drawn)	58.0	0
CCCCN(C)C(=O)C1CCCN(c2cnn(Cc3ccccc3)c(=O)c2)C1 (stereo not drawn)	0	0
CC(C)n1c(=O)c(N2CCN(C(=O)c3cc(-c4ccccc4)n[nH]3)CC2)nc2ccncc21	50.3	0
COc1cc(C2C=C(c3ccc(Cl)cc3)Nc3ncnn32)cc(OC)c1OC (stereo not drawn)	76	0
CC1(C)S[C@@H]2[C@H](NC(=O)COc3ccccc3)C(=O)N2[C@H]1C(=O)OCc1cccc2cccnc12	51	0
CN1CCN(Cc2ccc(-c3ccccc3Cl)o2)CC1	0	0
Cc1ccc(C2CC(c3ccccc3)=NN2C(=O)CN2CCC(C(N)=O)CC2)cc1 (stereo not drawn)	80.2	0
Cn1cccc1CN(C(=O)Nc1cccs1)C1CC1	0	0
O=c1ccc(-c2ccc3c(c2)OCO3)nn1CCc1nc(-c2ccccn2)no1	0	0
